Screens (PubChem)
Shown are actives, neighbours in structure and some others; about 1.8% of the full set was active somewhere.
GLP1R ag: GLP-1 receptor (human) agonism; HEK293 GLP-1R CRE-luciferase, luminescence, 4-6 h; cells express a hypersensitive GLP-1R form; Potency, µM (series often up to 45.6 µM), usual class: activators; actives 0.007% (n = 380,000)
Target sequence (P43220 whole entry, looked up): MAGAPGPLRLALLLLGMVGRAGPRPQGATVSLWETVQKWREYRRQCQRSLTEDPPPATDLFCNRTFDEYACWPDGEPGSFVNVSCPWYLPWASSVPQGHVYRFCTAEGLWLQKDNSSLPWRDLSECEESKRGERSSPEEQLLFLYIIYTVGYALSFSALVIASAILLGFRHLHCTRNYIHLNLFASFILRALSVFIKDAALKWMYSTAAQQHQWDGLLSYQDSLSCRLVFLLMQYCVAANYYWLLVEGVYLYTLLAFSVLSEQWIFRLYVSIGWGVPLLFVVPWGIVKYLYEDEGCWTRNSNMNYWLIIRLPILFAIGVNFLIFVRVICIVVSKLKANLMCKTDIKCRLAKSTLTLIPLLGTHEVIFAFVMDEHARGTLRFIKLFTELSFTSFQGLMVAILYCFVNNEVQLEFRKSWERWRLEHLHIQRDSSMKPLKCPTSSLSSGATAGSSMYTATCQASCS
TRPML1 agonist: agonists of human TRPML1 channel | Q9GZU1 | TRPML1-expressing cells, Ca2+ dye fluorescence, FDSS | activation, % (test concentration not listed) | actives 0.12% (n = 410,000) | AID 624414; in the data active = activation above about 50%; inconclusive = mostly about 30% to 49%
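Kinetic FDSS Ca2+ read in Tet-induced TRPML1-DL cells (ABD Ca8 dye plus quencher, 45-90 min RT loading): baseline, then compound, then 110 s agonist window; EC80 agonist 54-4 at 4uM final added afterwards for a 110 s antagonist window.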
HEK293 tox: cytotoxicity counter-screen for GLP-1 receptor inverse agonists; HEK293 cAMP-luciferase reporter cells, luminescence, 24 h; Potency, µM (highest dose often 38.3 µM), usual class: inhibitors; actives 0.13% (n = 410,000); AID 624418;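 note: loss of luciferase light is scored as toxicity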
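A 23 nL compound transfer followed 12 hours of cell culture at 37 deg C; exposure then lasted 24 hr. Luciferase assay detection reagent was dispensed and plates read for luminescence after a 12 min room-temperature wait.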
TRPML1 inh: human mucolipin-1 channel inhibition; Q9GZU1; TRPML1-inducible cells, Ca2+ dye fluorescence, FDSS; active compounds read low; inhibition of EC80 agonist-evoked calcium signal; activity change, negative = inhibition, % (test concentration not listed); actives 0.02% (n = 390,000); AID 624415; in the data active = activity change below about -50%; inconclusive = between about -30% and that limit;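 note: stimulus is agonist 54-4 at its EC80 concentration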
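Tet-induced TRPML1-DL cells loaded with Ca8 no-wash calcium dye were read kinetically on FDSS. Compound addition was followed by EC80 agonist 54-4 (4 uM final); inhibition was read over 110 s.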
GLP1R inv ag: GLP-1 receptor (human) inverse agonism. HEK293 GLP-1R CRE-luciferase, luminescence, 24 h; GLP-1R form is constitutively active. Potency, µM (doses to about 38.3 µM), hits mostly inhibitors. actives 1.6% (n = 410,000); note: nearly all actives have a fitted effect of over 55% in size
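Constitutively active GLP-1R drives a cAMP-responsive luciferase in stably transfected HEK293 cells; test compounds are added after overnight (12 h) attachment and left 24 hr, and signal loss in luminescence marks inhibition.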
A number is an active result; i = inactive; ? = inconclusive; nt = no result shown. Unless noted, calls come from the whole dose curve; as a rule, active = well fitted curve in the direction sought with a large enough effect; inconclusive = small, poorly fitted or top-dose-only effect, or another doubt; inactive = no such curve, though single readings can be large; an effect the other way counts as inactive or inconclusive.

SMILES	GLP1R ag	TRPML1 agonist	HEK293 tox	TRPML1 inh	GLP1R inv ag
O=[N+]([O-])c1ccccc1SNc1ccccc1	i	i	i	i	?
Clc1cccc(-n2ncc3c(NC4CCCCC4)ncnc32)c1	nt	i	i	i	?
Cc1cccc(Cn2nc(C(C)(C)C)cc2C(=O)Nc2ccc(F)cc2)c1	i	i	?	i	5µM
CCOCCCNC(=O)C(c1ccc(Cl)cc1)N(Cc1ccc2c(c1)OCO2)C(=O)c1ccccc1O (configuration not stated)	nt	i	i	i	?
CC(C)(C)n1nnnc1C(c1cccs1)N1CCCc2ccccc21 (configuration not stated)	i	i	i	i	11µM
NC(=O)c1cccc(-c2ccnc3c2CC(C(=O)NCc2ccc(F)c(F)c2)O3)c1 (configuration not stated)	i	i	?	nt	?
COc1cccc(C2C(=O)N(C3CCCCC3)CC(=O)N2Cc2ccc(Cl)cc2)c1 (configuration not stated)	nt	i	i	i	?
CC(=O)c1cccc(NC(=O)Cn2nc(C)n3cccc3c2=O)c1	nt	i	i	i	i
C/C(CC(=O)Nc1cc(Cl)ccc1Cl)=N\NC(N)=S	i	i	i	i	?
CC(=O)Nc1ccc(OCC(=O)N2CCC(Cc3ccccc3)CC2)cc1	i	i	i	i	12.6µM
CCOC(=O)c1c(/N=C/N(C)C)sc(/C=N/Nc2ccccc2)c1-c1ccccc1Cl	i	i	i	i	3.5µM
CCOC(=O)C1=C(CNCc2ccc(Cl)cc2)NC(=O)NC1c1ccccc1 (configuration not stated)	i	i	i	i	?
O=C(Cn1c(=O)oc2cc(S(=O)(=O)N3CCCCC3)ccc21)NCc1ccc(Cl)cc1	nt	i	i	i	13µM
CC(=O)Nc1nonc1-c1nnc(SCc2cccc(Br)c2)n1C	nt	i	i	i	i
COc1ccc(C(=O)N2CCN(c3nc(C4CC4)nc4sc(C)c(C)c34)CC2)cc1	i	i	i	i	?
Cc1ccc(F)c([C@H]2[C@H]3C=CC[C@@H](C)[C@@H]3C(=O)N2Cc2ccccc2)c1	i	i	i	i	10µM
CC(NC(=O)Nc1cc(Cl)ccc1Cl)c1c(-n2cccc2)sc2c1CCCC2 (configuration not stated)	nt	i	i	i	3.5µM
Cc1ccccc1-n1nnnc1SCC(=O)Nc1ccc(N2CCN(C)CC2)cc1	i	i	i	i	1µM
CCCCC1CCC(C(=O)Nc2ccccc2N2CCOCC2)CC1 (configuration not stated)	i	i	i	i	10µM
CCN(CC)/[N+]([O-])=N/OCOC(=O)c1ccccc1OC(C)=O	nt	i	nt	i	nt
Cc1c(/C=N/NC(=O)CNc2ccccc2)c2ccccn2c1C(=O)c1ccc(Cl)cc1	i	i	i	i	5.6µM
COc1cccc(C(=O)Nc2cccc(-c3nc4ncccn4c3C)c2)c1	nt	i	i	i	i
CC(C)(CNC(=O)/C=C/c1ccc(F)cc1)CNC(=O)/C=C/c1ccc(F)cc1	i	i	i	i	6.3µM
C=C1CCN(C(Cc2ccccc2)C(=O)NCc2ccc(Cl)c(Cl)c2)S(=O)(=O)c2ccccc21 (configuration not stated)	nt	i	nt	i	nt
O=S(=O)(c1ccc2ccccc2c1)N1CCN(C(=S)Nc2ccc(F)c(Cl)c2)CC1	i	i	i	i	4.5µM
SMILES	GLP1R ag	TRPML1 agonist	HEK293 tox	TRPML1 inh	GLP1R inv ag
CCC(=O)c1ccc(OCc2ccc(C(=O)c3ccccc3)cc2)cc1	i	i	i	i	10µM
COc1ccc(C2CC(O)(c3ccccc3)Oc3c(C)ccc(C(C)C)c32)cc1 (configuration not stated)	nt	i	nt	i	nt
CCCC(NC(=S)NCC1CCCO1)C12CC3CC(CC(C3)C1)C2 (configuration not stated)	i	i	?	i	5.62µM
CC[C@@H]([C@H](C)O)n1ncn(-c2ccc(N3CCN(c4ccc(OCC5CO[C@@](Cn6cncn6)(c6ccc(F)cc6F)C5)cc4)CC3)cc2)c1=O (some centres not stated)	i	nt	nt	nt	nt
Cc1cccc(N2CCN(C(=O)C3CCCN(S(=O)(=O)c4c(C)noc4C)C3)CC2)c1C (configuration not stated)	i	i	i	i	7.94µM
CCn1c(=O)c(C(=O)CN(C)Cc2ccc(F)cc2)c(N)n(Cc2ccccc2)c1=O	i	i	i	i	8.9µM
CN(C)S(=O)(=O)N1CCC(Oc2cccc(C(=O)NCCC3=CCCCC3)c2)CC1	i	i	i	i	10µM
CCc1sc(Nc2ccc(C)cc2Br)nc1-c1cc2cccc(OC)c2oc1=O	nt	i	i	i	i
Cc1ccc(Cn2nc(C)cc2C(=O)Nc2ccc(Cl)cc2)cc1	i	i	i	i	4.5µM
COc1cc2sc(-c3ccccc3OC)c(-c3ccc(OCCN4CCCCC4)cc3)c2cc1OC	i	i	i	i	?
CN(CC(O)COc1ccc2ccccc2c1)C1CCCCC1 (configuration not stated)	i	i	i	i	8.91µM
CC(=O)c1cc(-c2ccc(F)cc2)n(CC(=O)NCc2ccc(C)cc2)c1C	nt	i	i	i	i
COc1ccccc1CN(Cc1nc2ccccc2c(=O)[nH]1)C(=O)Nc1ccc(C)cc1	i	i	?	i	10µM
COc1ccc(OC)c(CCNC(=O)c2nn(C)c3c2CSc2ccccc2-3)c1	nt	i	i	i	?
COc1cc(C(=O)N2CCN(c3ccc(Nc4ccccc4)nn3)CC2)cc(OC)c1OC	nt	i	i	i	i
C=CCN(C(C(=O)OC)C(C)C)S(=O)(=O)C=C (configuration not stated)	nt	i	nt	i	nt
COc1ccc(S(=O)(=O)Nc2ccc(Nc3ccccc3)cc2)cc1	i	i	i	i	7.1µM
CSc1ccc(CNC(=O)Cc2csc3ccccc23)cc1	nt	i	i	i	i
COC(=O)c1ccc2nc(-c3ccc(S(C)(=O)=O)cc3)cn2c1	i	i	i	i	i
CN(C)CCCNc1oc(-c2ccccc2Cl)nc1S(=O)(=O)c1ccc(F)cc1	i	i	i	i	?
Cc1ccc(OC(C)C(=O)Nc2nonc2-c2ccc(Br)cc2)cc1C (configuration not stated)	nt	i	i	i	?
COCCCNc1c2c3c(cccc3[nH]c1=O)C(=O)c1ccccc1-2	i	113	i	i	?
COc1ccccc1N1CCN(C(=O)CSc2nc3ccccc3nc2Cc2ccccc2)CC1	i	i	i	i	11.2µM
CCC(=O)C1=C(c2cccc(OC)c2)N(C(=O)CC)n2c(nnc2C2CCCCC2)S1	nt	i	i	i	?
CCc1cc2c(cc3c(=O)n(CC(=O)NC(C)C)nc(CC)n32)s1	nt	i	i	i	i
Nc1cc(=O)[nH]c2c1CCC2	nt	i	nt	nt	nt
